Assay results: the supplement of paper PMC6555819

Tests used:
Experiment in all cases: PBM binding z-score (relative to random genomic background probes); higher = stronger binding; sequences stand for … in GC…GCGATTGACAGCGTAGAATGAAGG
[1] = system: RARb homodimer (NR concentration 270 nM)
Method in brief: (§1)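 Binding buffer was PBS pH 7.4 with 2% milk, 0.02% Triton X-100, 1 mM DTT, 0.2 mg/mL BSA and 0.4 mg/ml salmon testes DNA. In it, ligand-free nuclear receptor dimers were incubated 1 h on custom Agilent 4×180K protein-binding microarrays carrying double-stranded probes. Antibodies against each partner (one per run) detected binding, and z-scores were calculated against random background probes after regression normalization of scanned fluorescence.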

[2] = system: RARg:RXRa (NR concentration 270 nM, RXRa partner concentration 90 nM)
Method in brief: as §1

[3] = system: RARg homodimer (NR concentration 270 nM)
Method in brief: as §1

[4] = system: RXRa DBDmut IVT, anti-RXR (DBD mutation: RXRa K156A/R161A, NR concentration 90 nM)
Method in brief: as §1

[5] = system: RXRa homodimer (NR concentration 180 nM)
Method in brief: as §1

[6] = system: THRa:RXRa (NR concentration 90 nM, RXRa partner concentration 90 nM)
Method in brief: as §1

[7] = system: THRa homodimer (NR concentration 90 nM)
Method in brief: as §1

[8] = system: VDR homodimer (NR concentration 270 nM)
Method in brief: as §1

Sequence	PBM binding z-score [1]	PBM binding z-score [2]	PBM binding z-score [3]	PBM binding z-score [4]	PBM binding z-score [5]	PBM binding z-score [6]	PBM binding z-score [7]	PBM binding z-score [8]
CCTACTGGGCCAAATGTCATTGATTCCAATGCTC	0.556	0.265	0.594	0.342	0.124	-0.237	-0.347	-0.651
ATCTCTAGGGAAAGATAGTTCAGTGAATGCAAAT	0.675	0.502	0.656	0.0504	0.0958	0.201	-0.33	0.635
TGAATGAGGTTATAAGATCAGGGAGCGTTGCAAA	-0.251	1.37	0.756	0.685	1.8	1.61	-0.245	0.229
ATCTCTAGATAAAAGTTCAGTGAATCCCGAGGAT	2.21	1.29	1.8	0.614	0.778	0.538	-0.209	1.35
CCTCACGGGTCACTCCAGGTTATAGCATCGGAGT	3.09	4.28	4.2	1.49	4.07	4.79	0.721	1.94
CCTCGGTGGACAGAAGGTCAGAGCTGTCCGCTTT	2.87	2.3	1.99	-0.526	1.84	1.89	-0.379	-0.538
CCTAGCTGGTCAGGAGGTCACACACCGGATATGA	4.31	5.14	4.44	0.548	4.69	3.36	2.01	2.14
GGAACGAGGGCAAAGTTGAGAGCATCTGTCGACG	1.51	2.51	1.87	2.46	2.33	1.53	-0.419	1.38
TCATATAGGTAATACAGGTGAAACTCGGCATCTA	0.77	0.826	0.818	1.45	1.1	1.23	0.391	0.169
CAAACTAGGTCAAGTGGTCAAAGTCCGCTTCCCG	4.26	4.95	5.48	1.85	3.76	3.16	1.43	1.08
CAAACTAGGTCACAGAAGTCAAAGTCCGTGCGTA	3.41	4.45	5.16	2.03	3.63	3.3	1.26	1.16
CAAACTAGGTCTCGAAAGGTCAAAGTCGAATGAC	4.49	5.71	5.18	1.18	6.53	3.97	1.2	2.67
TCTGCTAGGTCAACCATGGTCAGCTAATCTGCTA	3.53	4.4	5.7	1.05	3.24	3.78	1.03	-0.484
CGAACGAGGGCATGAGTTGGTAGCAAATGCCGAT	0.553	0.807	1.29	1.87	0.675	1.03	-0.283	0.904
ACTGGCAGGCCAAGGGTCACTCAAGATTAGTCCG	3.66	4.14	3.64	-0.0715	3.95	2.71	0.159	1.11
CGTCAAAGTTCAAGGTAACGAAACAGAAAGCAGC	3.67	5.6	6.29	4.46	5.13	2.9	0.933	2.99
TCGAGTAGGTTAGTCGGGACATTCAGCCAACATA	0.0324	-0.106	0.0152	0.327	0.107	1.39	0.328	0.0666
CAGCCTAGGTCATGGCCAGTATAGGAGGAACGTT	3.01	4.38	4.94	1.17	3.32	2.93	0.965	0.197
CAAACTAGGTCACCCGAAGGTCAAAGTCCGCATG	5.43	7.91	6.9	2.35	6.29	4.45	3.04	4.18
ATCTGTAGGTAAAGATAGTTCAGTGAATGCAAAT	0.933	0.435	0.657	-0.108	0.326	0.527	-0.0674	0.568
TCGAGTAGGTAAGGGGCATTCAGAATGGCGTCGA	0.551	-0.117	-0.0823	-0.0222	0.0821	-0.336	-0.325	0.178
ATCTCTAGGTAACTAGTTCAGTGAAAGAGAGGAC	0.47	0.193	0.685	-0.215	0.0901	0.996	0.507	0.877
GCAGACAGGTGAAACGCCGGTAACTCAGGGTGGC	-0.057	0.644	0.166	-0.634	0.513	0.157	-0.511	-0.512
TCTTGTAGATCAATAGAGGTCAAGAAAGTGCGCT	4.21	3.92	3.84	0.858	4.46	4.17	0.941	2.12
CCTAGTTGGTCAGGAGCTCACACACCGGATATGA	0.161	0.446	0.601	-0.0483	0.0648	-0.298	-0.103	0.545
ATTTCTAGGTAACCAAGTTCAGTGAATGCCGAAC	1.55	0.786	0.952	0.875	0.621	1.81	0.761	3.08
CCTACTGGGCCATTCAGAGGTCATTTATCATATG	3.73	3.91	2.73	1.47	3.27	3.12	1.45	4.04
TCTCGGAGGACACGAAGGTCAGATCTTTCCAGAG	3.7	3.45	4.36	1.15	2.48	2.94	0.979	2.36
